Sampled rows, rich in hits. Any-hit rate of the full collection: about 2.4%.
D2 ag-1 – agonists of human D2 dopamine receptor | HEK293 T-REx D2 cells, calcium flux agonist mode | AID 485358 | activation, % at 2 µM | P14416 | 0.53% of 340,000 active;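 active = activation over 3 SD above normal in the single-dose calcium agonist read, cut at about 30% in these data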; also: 0% is about no effect
Target sequence (P14416 whole entry, looked up): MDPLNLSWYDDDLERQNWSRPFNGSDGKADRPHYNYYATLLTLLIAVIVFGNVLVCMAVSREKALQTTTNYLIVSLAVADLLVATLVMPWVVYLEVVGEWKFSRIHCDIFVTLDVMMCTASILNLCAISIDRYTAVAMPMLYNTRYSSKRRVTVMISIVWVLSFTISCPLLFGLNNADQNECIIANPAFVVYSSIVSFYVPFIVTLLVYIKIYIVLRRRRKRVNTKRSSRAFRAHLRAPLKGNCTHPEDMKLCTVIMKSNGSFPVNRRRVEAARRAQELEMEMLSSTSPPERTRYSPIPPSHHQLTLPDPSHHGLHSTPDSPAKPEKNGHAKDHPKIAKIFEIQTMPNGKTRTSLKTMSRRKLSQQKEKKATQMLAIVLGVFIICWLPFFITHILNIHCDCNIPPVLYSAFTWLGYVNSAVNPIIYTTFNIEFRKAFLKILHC
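Agonism scored from kinetic calcium signal (1 read/sec, 180 s) following compound pin transfer, after a 10 s baseline. Cells: HEK293 Trex line expressing inducible D2 receptor coupled to calcium, dye-loaded after overnight culture at 30 C.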
D2 PAM-1 – potentiates the human D2 dopamine receptor allosterically; P14416; DiscoveRx D2 beta-arrestin cells, luminescence, 90 min; 100% = 57 uM dopamine signal; potentiation, % (concentration not given with the values); 0.23% of 360,000 active; AID 624464; in the data active = potentiation above about 50%; inconclusive = mostly about 30% to 49%
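D2 cells co-treated with compound plus 50 nM dopamine (EC20) for 90 min at 37 deg C to detect potentiation. Beta-arrestin recruitment was read as enzyme-fragment luminescence after 1 h at ambient temperature. Full response was set by 57 uM dopamine.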
D2 ag-2 – agonists of human D2 dopamine receptor (beta-arrestin). P14416. DiscoveRx PathHunter D2 beta-arrestin, luminescence, 90 min; 100% = 57 uM dopamine signal. activation, % (test concentration not listed). 0.084% of 360,000 active; in the data active = activation above about 40%; inconclusive = between about 15% and that limit
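DiscoveRx PathHunter D2 beta-arrestin cells (2,100/well) attached overnight, then compound-stimulated 90 min at 37 C in HBSS/10 mM HEPES/0.1% Tween-20 buffer; beta-galactosidase complementation read by luminescence after 1 h at ambient temperature. Dopamine 57 uM final (EC100) as control.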
D2 antagonist – antagonists of human D2 dopamine receptor | P14416 | HEK293 TREx D2 cells, calcium flux, dopamine EC80 | inhibition, % at 10 µM | 2% of 340,000 active; in the data active = inhibition above about 30%; inactive = below that, where a call was filed; also: 0% is about no effect
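Read-out: kinetic calcium fluorescence (1 cycle/s) in inducible HEK293 T-REx D2 cells after an EC80 dopamine addition that followed 180 s compound preincubation. Loss of the dopamine response indicates antagonism.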
D2 PAM-2 – positive allosteric modulators of human D2 dopamine receptor. AID 485347. HEK293 T-REx D2, calcium flux, EC20 dopamine potentiation. potentiation, % at 10 µM. 0.34% of 340,000 active;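 active = potentiation over 3 SD above the plate norm, cut at about 30% in these data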; also: 0% is about no effect
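Using a no-wash calcium dye in inducible, force-coupled HEK293 Trex cells expressing D2, we tracked fluorescence each second for 180 s after compound, then for 180 s after EC20 dopamine to detect augmented signalling.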
D3 ag – activates human D3 dopamine receptor beta-arrestin recruitment; shares compounds with D2 ag-1; DiscoveRx D3 beta-arrestin cells, luminescence, 90 min; Potency, µM (series often up to 76.9 µM), inactives show at the highest dose activation, hits mostly activators; 4% of 2,300 active; AID 720506;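 also: potency is read from the fitted curve at half-maximal effect; 100% = dopamine control response; nearly all actives have a fitted effect of over 70% in size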
D2 ag-3 – D2 receptor agonism, beta-arrestin counterscreen; shares compounds with D2 ag-1; DiscoveRx PathHunter D2 beta-arrestin, luminescence, 90 min; response scale: percent relative to full dopamine signal; Potency, µM (top dose mostly 76.9 µM), inactives show at the top dose activation, usual class: activators; 5.9% of 2,300 active; also: potency is read from the fitted curve at half-maximal effect; % of control where 0% means no effect; nearly all actives have a fitted effect of over 70% in size
* marks the source's active call; other numbers are inactive results; ? = inconclusive; nt = not tested or not shown. Unless noted, calls follow the shape of the dose curve; as a rule, active = well fitted activation curve with a large enough effect; inconclusive = small, poorly fitted or top-dose-only effect; inactive = flat fitted curve, though single readings scatter.

SMILES	D2 ag-1	D2 PAM-1	D2 ag-2	D2 antagonist	D2 PAM-2	D3 ag	D2 ag-3
COc1cccc(/C=C/C(=O)OCC(=O)NCCc2ccccc2)c1	46*	-3	-2	9	-20	-10%	-4%
Cc1nc2nc(SCC(=O)NCCc3ccccc3)nn2c(C)c1Cc1c(F)cccc1Cl	0	nt	nt	nt	15	nt	nt
CCCN(CC(=O)Nc1ccccc1OC)C(=O)CSC(=S)N1CCCC1	2	-4	-5	0	1	2%	-3%
C=CCn1c(SCC(=O)c2ccc(O)c(O)c2)nnc1-c1cccc(OC)c1	41*	-4	1	2	-45	5%	9%
COc1ccc(NC(=O)c2c(NCc3ccc(OC)c(OC)c3OC)sc3c2CCC3)c(OC)c1	nt	nt	nt	nt	6	nt	nt
O=C(c1cccc(NS(=O)(=O)c2ccc(Br)cc2)c1)N1CCN(c2ccccc2O)CC1	1	-23	-5	3	-10	9%	11%
CCCN1CCN(CCCNC(=O)c2ccc3c(=O)n(CCc4ccccc4)c(=O)[nH]c3c2)CC1	68*	6	9	31*	-23	-3%	17%
CCOC(=O)c1c(C)oc2c1cc(NS(=O)(=O)c1ccc(C)cc1)c1ccccc12	-1	nt	nt	nt	-11	nt	nt
CCOC(=O)N1CCN(CC(=O)Nc2c(C(=O)OC)[nH]c3cc(C)ccc23)CC1	nt	-7	15	nt	-12	?	16%
CCOc1cc(-c2c(C)c(CC)nc(N)c2C#N)ccc1O	24	4	?	5	-11	3%	?
CC(=O)c1cccc(NC(=O)C2CC(=O)N(C3CCCC3)C2)c1 (stereo not given)	nt	-7	-2	nt	nt	nt	nt
O=C(c1cccs1)N1CCC(C(=O)N2CCN(Cc3ccc4c(c3)OCO4)CC2)CC1	68*	7	?	52*	-22	17%	?
CCS(=O)(=O)N1CCC(C(=O)NCCCN2CCN(c3ccccc3F)CC2)CC1	69*	18	?	86*	-18	?	?
COc1ccc(Cl)cc1NC(=O)Cn1c(C)csc1=O	0	-20	1	12	-3	nt	nt
COc1cc(CN2CCN(c3ccccc3F)CC2)cc(OC)c1O	60*	-1	?	70*	-18	?	?
Cc1cc(=O)oc2cc(OC(C)C(=O)NC3CCCC3)ccc12 (stereo not given)	1	-5	5	2	-16	nt	nt
CN(Cc1ccc(Cl)cc1)C(=O)c1ccccc1SCC(=O)N1CCCC1	nt	-26	-10	nt	-1	-2%	-2%
COCCn1c(C)nnc1SCC(=O)Nc1ccccc1[N+](=O)[O-]	1	0	-4	-5	0	nt	nt
CCOc1ccc(NC(=O)C2CC(=O)OC2c2ccccc2)cc1 (stereo not given)	0	-5	10	-10	1	nt	nt
Cc1ccc(Nc2nc(N)nc(CN3CCN(c4ccccc4)CC3)n2)cc1Cl	nt	102*	?	nt	nt	21%	20µM*
CCOc1ccc(C=NCC(O)c2ccccc2)cc1 (stereo not given)	21	-7	3	13	-2	-4%	1%
CC(=O)OCCn1c(C)[n+](CCOC(C)=O)c2cc(Cl)c(Cl)cc21	2	-6	4	-8	-2	nt	nt
COc1ccccc1NC(=O)CN1CCN(c2ccccc2)CC1	49*	-6	5	39*	-29	-3%	9%
CCOC(=O)C1CCCN(C2CCN(Cc3nc(Cc4ccccc4)no3)CC2)C1 (stereo not given)	22	-30	0	34*	-16	-2%	4%
C=CCOc1ccc(Br)cc1CNCC	62*	-8	-3	67*	-28	9%	?
Cc1cccc(CC(=O)Nc2cccnc2)c1	30	-19	0	2	1	-11%	2%

Screening data: PubChem, National Center for Advancing Translational Sciences (NCATS)
